Reference: PubChem BioAssay AID430 (Sanford-Burnham Center for Chemical Genomics, 2006)
About 1,100 (1.7%) of roughly 63,000 compounds were called active. Cut-off read from the data, not from the text of the source: active = cytotoxicity above about 50%; inactive = the rest. This excerpt belongs to a sample that is enriched for actives. Potency and affinity values are given separately.

experiment: HPDE-C7 pancreatic duct cell viability loss – fluorescence, HTS (AID 430); details: HPDE-C7 pancreatic duct cells viability, at 10 µM, stronger effect = higher value;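 note: cells exposed to compound for 48 hours before viability readout; 0% = vehicle and 100% = reference cytotoxic drug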

| Structure (SMILES) | cytotoxicity |
| --- | --- |
| CC(C)n1c(C(=O)OCC(=O)NCc2ccc3c(c2)OCO3)cc2sccc21 | 45% (inactive) |
| CCN(c1ccccc1)S(=O)(=O)c1ccc(C(=O)Nc2nnc(COC)o2)cc1 | 60.9% (active) |
| C=CCOc1nc2c(c(=O)n(Cc3ccc(Cl)cc3)c(=O)n2C)n1C | 6.6% (inactive) |
| CCOC(=O)c1oc2ccc(S(=O)(=O)N3CCOCC3)cc2c1C | 3.6% (inactive) |
| CCOC(=O)CNC(=O)C(Cc1ccccc1)NS(=O)(=O)c1cccs1 (stereo not given) | 2.5% (inactive) |
| CC(C)C(=O)Nc1ccc(NC(=O)c2ccco2)cn1 | -9.5% (inactive) |
| COc1ccc(C(=O)n2c(-c3ccco3)nc3ccccc32)cc1 | 66.4% (active) |
| CC(=O)CSc1ncnc2nc[nH]c12 | 5.4% (inactive) |
| CCCCOC(=O)CSc1nc(N)c(C#N)c(-c2ccc(OCC)cc2)c1C#N | 5.1% (inactive) |
| CCC1Oc2ccccc2N(CC(=O)NCCC2=CCCCC2)C1=O (stereo not given) | 0.8% (inactive) |
| O=c1cc(CN2CCN(c3ccc(F)cc3)CC2)nc2sccn12 | -3.4% (inactive) |
| COc1ccc(-n2c(SCC(=O)c3c(N)n(C)c(=O)n(C)c3=O)nc3ccccc32)cc1 | 6.1% (inactive) |
| CCn1c(SCC(=O)Nc2oc(-c3ccccc3)c(-c3ccccc3)c2C#N)nnc1-c1ccco1 | 32.7% (inactive) |
| COc1ccc(NC(=O)CSc2nnc(-c3ccco3)n2C)cc1 | -10.6% (inactive) |
| Cc1csc(NC(=O)CSc2nc(C)cs2)n1 | 3.7% (inactive) |
| Cc1nc2ccc(F)cc2cc1C(=O)NCC1CCCO1 (stereo not given) | 14.8% (inactive) |
| COc1cc(C(=O)Oc2c(CN3CCOCC3)cc(Cl)c3cccnc23)cc(OC)c1OC | 29% (inactive) |
| CN(c1ccc(C(=O)NCc2ccccc2)cc1)S(C)(=O)=O | -26.5% (inactive) |
| CCOC(=O)c1c(C)oc2c1c(C=NCC1CCCO1)c(O)c1ccccc12 (stereo not given) | -16.9% (inactive) |
| Oc1ccc2ccccc2c1/C=N/n1cnnc1 | 10.5% (inactive) |
| O=C(CCNS(=O)(=O)c1cccs1)NCc1ccco1 | -2.8% (inactive) |
| Cc1nc2c(o1)CCc1ccccc1C2N1CCN(C)CC1 (stereo not given) | -16.4% (inactive) |
| O=C(Nc1cnn(Cc2ccccc2)c1)c1cc2nc(-c3ccco3)cc(C(F)(F)F)n2n1 | 6% (inactive) |
| CCN(C(=O)c1ccc(C(C)(C)C)cc1)c1nnc(Cn2nnc3ccccc32)s1 | 81.9% (active) |

| Structure (SMILES) | cytotoxicity |
| --- | --- |
| Cc1cc(C(=O)NCCN2CCN(c3cccc(Cl)c3)CC2)n(-c2ccccc2)n1 | 55.2% (active) |
| CCOC(=O)CSC1=C(C#N)C(c2ccco2)C(C(=O)OCc2ccccc2)=C(C)N1 (stereo not given) | 58.8% (active) |
| CC(OC(=O)C1CCCO1)C(=O)NC1CCCC1 (stereo not given) | 5.3% (inactive) |
| CCOC(=O)C1=C(N)n2c(s/c(=C/c3ccco3)c2=O)=C(C(=O)OC)C1c1ccco1 (stereo not given) | 75.9% (active) |
| CCOc1ccccc1C1CC(=O)Nc2cc3c(cc21)OCCO3 (stereo not given) | 51.1% (active) |
| C1CCN(c2nc(N3CCCC3)nc(N3CCNCC3)n2)C1 | 2.6% (inactive) |
| CCn1cc(C(=O)N2CCCC2)c(=O)c2cc(S(=O)(=O)N3CCOCC3)ccc21 | -4.3% (inactive) |
| Cc1ccc2nc3ccc(N4CCN(C)CC4)nn3c(=O)c2c1 | -2.8% (inactive) |
| Oc1c(-c2cc(-c3ccco3)[nH]n2)ccc2ccccc12 | 1.8% (inactive) |
| Cc1cnc(NC(=O)c2c(O)c3cccc4c3n(c2=O)CCC4)s1 | 52.2% (active) |
| COc1cccc(CNC(=O)Cn2c(=O)oc3ccccc32)c1OC | -4.3% (inactive) |
| COC(=O)C(C)NS(=O)(=O)c1ccc(NC(C)=O)cc1 (stereo not given) | -12.8% (inactive) |
| O=C(CSc1nnc(-c2ccco2)o1)NC(=O)C1COc2ccccc2O1 (stereo not given) | -12.2% (inactive) |
| CCOC(=O)CN1C(=O)COc2ccc(Cl)cc21 | -8.8% (inactive) |
| Cc1ccc(NC(=O)CSC2=C(C#N)C(c3ccco3)C3=C(CCCC3=O)N2)cc1 (stereo not given) | 3.5% (inactive) |
| COc1ccc(C2C(C#N)=C(C)NC3=C2C(=O)c2ccccc23)cc1 (stereo not given) | 55.2% (active) |
| O=C(O)Cn1cc(C(=O)c2cccs2)c2ccccc21 | -14% (inactive) |
| CN(Cc1ccccc1)Cc1nc2c(c(=O)n(C)c(=O)n2C)n1Cc1ccc(F)cc1 | -29.4% (inactive) |
| Cc1nnc(NC(=O)c2cccc(F)c2)s1 | -2.4% (inactive) |
| CCCn1c(SCC(=O)Nc2ccc3c(c2)OCO3)nc2c1c(=O)n(C)c(=O)n2C | -4.6% (inactive) |
| COc1cc(OC)cc(-c2nnc(Nc3nc4c(F)cccc4s3)o2)c1 | 8.8% (inactive) |
| CCOC(=O)Cc1c(C)c2ccc(N(CC)CC)cc2oc1=O | -17.8% (inactive) |
| Nn1c(Cc2ccccc2F)nnc1SCC(=O)N1CC(=O)Nc2ccccc21 | -3.4% (inactive) |
| Cn1nnnc1Sc1nc(-c2cccnc2)nc2ccccc12 | 99.3% (active) |

| Structure (SMILES) | cytotoxicity |
| --- | --- |
| CC(=O)Oc1c(S(=O)(=O)c2ccc(C)cc2)c(C)nn1C(C)(C)C | 12.6% (inactive) |
| O=C(O)C1C2CCC(C2)C1C(=O)Nc1nc2ccccc2s1 (stereo not given) | -5.1% (inactive) |
| CCc1ccc(-c2nc(CN3CCC(C(=O)N4CCN(c5ccccc5)CC4)CC3)c(C)o2)cc1 | 66% (active) |
| Cc1csc2nc(CCNS(=O)(=O)c3ccc4c(c3)OCCO4)cn12 | 3.5% (inactive) |
| O=C(Nc1nc(-c2cccs2)cs1)c1ccc(S(=O)(=O)N2CCCC2)cc1 | 6.2% (inactive) |
| C=C(C)COc1ccc(-c2[nH]ncc2Oc2ccccc2OCC)c(O)c1 | 86% (active) |
| O=C(c1ccc(Cn2cc(Cl)cn2)o1)N1CCN(Cc2ccc3c(c2)OCO3)CC1 | 12.9% (inactive) |
| O=C(OCc1nc2ccccc2s1)C1CCN(C2=NS(=O)(=O)c3ccccc32)CC1 | 1.1% (inactive) |
| Cc1cc(NC(=O)CSc2nnc3c(C)cc4cc(C)c(C)cc4n23)no1 | 6.8% (inactive) |
| COC(=O)CSc1nnc(CSc2nc(C)cc(C)n2)n1Cc1ccco1 | -2.1% (inactive) |
| COc1ccccc1-c1nnc2n1N=C(C)CS2 | -3.3% (inactive) |
| COC(=O)c1ccc2c(c1)N(Cc1nc(-c3cccc(Cl)c3)oc1C)C(=O)C1CCCN21 (stereo not given) | 40.7% (inactive) |
| COc1ccc(S(=O)(=O)n2nc(OC(=O)c3ccccc3)cc2N)cc1 | 1.9% (inactive) |
| O=C(Sc1nnnn1C1CCCCC1)c1cccs1 | -11.4% (inactive) |
| CC(C)C[C@H](N)c1nnc(S(=O)(=O)Cc2cccc(F)c2)o1 | 19% (inactive) |
| COc1cccc(C(=O)c2sc(NC(C)C)nc2N)c1 | 70.8% (active) |
| COc1cc(OC)c(C(=O)COc2ncnc3ccccc23)c(OC)c1 | -5.8% (inactive) |
| Fc1cccc(C2CC(c3cccc(Br)c3)Nc3nnnn32)c1 (stereo not given) | -20.3% (inactive) |
| O=C(CSCc1nc2ccccc2[nH]1)N1CCN(c2cccc(Cl)c2)CC1 | 7.4% (inactive) |
| COc1ccc(N2CCN(C(=O)c3cn(C)c(=O)c4c3c3ccccc3n4C)CC2)cc1 | 10.1% (inactive) |
| CC1CCN(c2nc3ccccc3nc2C(C#N)S(=O)(=O)c2ccccc2)CC1 (stereo not given) | 12.4% (inactive) |
| COc1ccc(-c2cc(C(F)(F)F)nc(SCCC(=O)NCc3ccco3)n2)cc1 | -3.2% (inactive) |
